# Assay results: PubChem BioAssay (NCATS)
# Results filed as inconclusive are left out. Calls of active or inactive are those of the source. Calls come from the whole dose curve; as a rule, active = well fitted cell-killing curve with a large enough effect; inconclusive = small, poorly fitted or top-dose-only effect, or effect the other way; inactive = no such curve, though single readings can be large or run the other way.
# What was measured:
# [1] = Quantitative High-Throughput drug screen in 47 multiple myeloma cell lines against the NCATS MIPE library collection: FR4_PLB cell viability assay (AID 1918924; note: nearly all actives have a fitted effect of over 35% in size)
# Summary of the method: (§1)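 Steps: seed 500 cells per well; pin-transfer MIPE 4.0 library; incubate 48 h at 37C, 5% CO2, humidified; add CellTiter-Glo, 5 min room temperature; read luminescence.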
# [2] = Quantitative High-Throughput drug screen in 47 multiple myeloma cell lines against the NCATS MIPE library collection: EJM_DSMZ cell viability assay (AID 1918926; note: nearly all actives have a fitted effect of over 30% in size)
# Summary of the method: (§2)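 Myeloma cell lines, 500 cells per well, exposed to MIPE 4.0 library compounds for 48 h at 37C, 5% CO2. Viability from ATP by CellTiter-Glo luminescence; normalised to DMSO (100%) and media-only (0%) wells.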
# [3] = Quantitative High-Throughput drug screen in 47 multiple myeloma cell lines against the NCATS MIPE library collection: ARP1_JJKsccF8 cell viability assay (AID 1918928; note: nearly all actives have a fitted effect of over 40% in size)
# Summary of the method: (§3)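 500 cells/well; MIPE 4.0 library pinned in; 48 h, 37 °C, 5% CO2; CellTiter-Glo ATP luminescence. Controls: DMSO = 100% viability, medium only = 0%.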
# [4] = Quantitative High-Throughput drug screen in 47 multiple myeloma cell lines against the NCATS MIPE library collection: AMO1_DSMZ cell viability assay (AID 1918927; note: nearly all actives have a fitted effect of over 30% in size)
# Summary of the method: as §2
# [5] = Quantitative High-Throughput drug screen in 47 multiple myeloma cell lines against the NCATS MIPE library collection: Karpas620_DSMZ cell viability assay (AID 1918959); note: nearly all actives have a fitted effect of over 30% in size
# Summary of the method: as §1
# [6] = Quantitative High-Throughput drug screen in 47 multiple myeloma cell lines against the NCATS MIPE library collection: KMM1_JCRB cell viability assay (AID 1918960); note: nearly all actives have a fitted effect of over 30% in size
# Summary of the method: as §3
# [7] = Quantitative High-Throughput drug screen in 47 multiple myeloma cell lines against the NCATS MIPE library collection: Delta47_JCRB cell viability assay (AID 1918925; note: nearly all actives have a fitted effect of over 45% in size)
# Summary of the method: as §2
# [8] = Quantitative High-Throughput drug screen in 47 multiple myeloma cell lines against the NCATS MIPE library collection: ARD_JJKsccE7 cell viability assay (AID 1918929)
# Summary of the method: as §2
# [9] = Quantitative High-Throughput drug screen in 47 multiple myeloma cell lines against the NCATS MIPE library collection: Karpas417_ECACC cell viability assay (AID 1918961); conditions: Karpas417 myeloma viability, CellTiter-Glo ATP luminescence, 48 h; viability (% of DMSO): at 45.8 µM (top of the series)
# Summary of the method: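 CellTiter-Glo luminescence (ATP) after 48 h compound exposure, 37C/5% CO2; 500 cells/well; MIPE 4.0 approved/investigational drugs pinned in; DMSO = 100%, media only = 0% viability.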
# Potency is the fitted concentration of half-maximal effect.
Compound,Potency [1],Potency [2],Potency [3],Potency [4],Potency [5],Potency [6],Potency [7],Potency [8],Potency [9]
CCOc1cc2ncc(C#N)c(Nc3ccc(F)c(Cl)c3)c2cc1NC(=O)C=CCN(C)C,7.43 µM (active),5.9 µM (active),1.66 µM (active),–,–,–,–,–,–
O=C(O)[C@H](Cc1c[nH]c2ccccc12)N1C(=O)c2ccccc2C1=O,inactive,inactive,inactive,inactive,inactive,inactive,–,–,–
CC(C)c1ccccc1Cc1cc(C(=O)Nc2ccc(S(=O)(=O)c3ccccc3C(C)(C)C)cc2)c(O)c(O)c1O,9.35 µM (active),–,14.8 µM (active),inactive,–,–,7.43 µM (active),inactive,–
CC=C1NC(=O)[C@H]2CSSCCC=C[C@H](CC(=O)N[C@H](C(C)C)C(=O)N2)OC(=O)[C@H](C(C)C)NC1=O,0.0105 µM (active),0.0296 µM (active),0.0264 µM (active),0.0148 µM (active),–,0.0074 µM (active),–,11.8 nM (active),–
CNC(=O)CN1CCC(Oc2cc3c(Nc4cccc(Cl)c4F)ncnc3cc2OC)CC1,0.0264 µM (active),–,0.0372 µM (active),–,–,0.0148 µM (active),0.0187 µM (active),1 nM (active),–
CC[C@H]1CN2CCc3cc(OC)c(OC)cc3[C@H]2C[C@@H]1C[C@@H]1NCCc2cc(OC)c(OC)cc21,0.372 µM (active),–,0.187 µM (active),0.235 µM (active),235 nM (active),–,0.166 µM (active),296 nM (active),–
COc1cc(=C2C=c3ccccc3=N2)[nH]c1=Cc1[nH]c(C)cc1C,1.18 µM (active),–,1.05 µM (active),–,7430 nM (active),–,1.87 µM (active),–,16.6 µM (active)
Cc1ccc(S(=O)(=O)Nc2cc(Cl)ccc2C(=O)Nc2nc(-c3ccccc3)cs2)cc1,20.9 µM (active),–,20.9 µM (active),9.35 µM (active),–,4.18 µM (active),4.69 µM (active),–,–
CC(=O)OCC(=O)[C@@]1(O)[C@H](C)C[C@H]2[C@@H]3C=C(C)C4=Cc5c(cnn5-c5ccccc5)C[C@]4(C)[C@@H]3[C@@H](O)C[C@@]21C,14.8 µM (active),–,4.69 µM (active),–,–,–,5.9 µM (active),–,–
COc1cc2ncn(-c3cc(OCc4ccccc4C(F)(F)F)c(C(N)=O)s3)c2cc1OC,5.26 µM (active),–,–,0.743 µM (active),235 nM (active),–,7.43 µM (active),935 nM (active),13.2 µM (active)
CC(O)C1C(=O)N2C(C(=O)O)=C(SC3CNC(C(=O)N(C)C)C3)C(C)C12 (stereo not drawn),inactive,inactive,–,–,inactive,inactive,inactive,inactive,–
COc1cc2c(Oc3ccc(-c4cnc(Nc5ccc(F)cc5)n(C)c4=O)cc3F)ccnc2cc1OCCCN1CCOCC1,14.8 µM (active),–,8.33 µM (active),2.35 µM (active),–,1.87 µM (active),0.935 µM (active),–,–
Cc1cnc(-c2cnc(NCCNc3ccc(C#N)cn3)nc2-c2ccc(Cl)cc2Cl)[nH]1,–,–,–,–,inactive,inactive,–,–,–
CCC(=C(c1ccccc1)c1ccc(OCCN(C)C)cc1)c1ccccc1,–,–,–,18.7 µM (active),–,18.7 µM (active),23.5 µM (active),20900 nM (active),14.8 µM (active)
CCCCCCCCCC(=O)N[C@@H](Cc1c[nH]c2ccccc12)C(=O)N[C@H](CC(N)=O)C(=O)N[C@@H](CC(=O)O)C(=O)N[C@@H]1C(=O)NCC(=O)N[C@@H](CCCN)C(=O)N[C@@H](CC(=O)O)C(=O)N[C@H](C)C(=O)N[C@@H](CC(=O)O)C(=O)NCC(=O)N[C@H](CO)C(=O)N[C@@H]([C@@H](C)CC(=O)O)C(=O)N[C@@H](CC(=O)c2ccccc2N)C(=O)O[C@@H]1C,–,inactive,inactive,inactive,inactive,–,inactive,–,–
N#Cc1c(O)c2c(-c3ccc(-c4ccccc4O)cc3)csc2[nH]c1=O,–,–,inactive,–,inactive,inactive,inactive,–,–
COC(=O)c1ccc2c(C(=Nc3ccc(N(C)C(=O)CN4CCN(C)CC4)cc3)c3ccccc3)c(O)[nH]c2c1,–,3.72 µM (active),23.5 µM (active),4.69 µM (active),–,1.66 µM (active),6.62 µM (active),–,0.187 µM (active)
Cc1cc(Nc2cc(NC(=O)c3c(Cl)cccc3Cl)ccn2)nc(N)n1,–,16.6 µM (active),0.296 µM (active),0.187 µM (active),–,0.418 µM (active),18.7 µM (active),209 nM (active),2.64 µM (active)
CN(C)CCCN=c1c2ccccc2n(C)c2[nH]c(=O)n(C)c(=O)c12,–,–,18.7 µM (active),2.96 µM (active),–,4.69 µM (active),16.6 µM (active),5260 nM (active),–
CCN1CCN(Cc2ccc(-c3cc4c(N[C@H](C)c5ccccc5)ncnc4[nH]3)cc2)CC1,–,–,–,–,–,0.0743 µM (active),–,46.9 nM (active),8.33 µM (active)
